# Source: ChEMBL document CHEMBL3988442, “University of Dundee, Small-Polar-MMV Screening Library” (2021)
# Biological target: Shiga toxin 2 (Escherichia coli O157:H7) (UniProt P09385+P09386)
# Test: E. coli 0.157:H7 Shiga Toxin SOP - stx2 screening assay
# Format: functional
# Parameters: scale not given: direction of the effect not stated beside the values
# Conditions: 30 µM
row,SMILES,Percent Effect [%]
1,CC(NC(=O)N1CCN(CCc2ccccc2)CC1)c1nncn1C (stereo not given),-13.8
2,CN(Cc1cscn1)C1CCCN(Cc2noc(C3CC3)n2)C1 (stereo not given),0.508
3,CCOCC(O)CN1CCN(C(=O)c2cccnc2OC)CC1 (stereo not given),12.8
4,Cc1noc([C@H]2COC[C@H]3CN(C(=O)Cc4ccc(F)cc4)C[C@H]32)n1,23.4
5,O=C(c1ccco1)N1CCOCC2(C1)CN(c1ccccc1)C(=O)CO2 (stereo not given),2.61
6,O=C(c1cccnc1-n1cccn1)N1CCN(CC2CC2)CC1,7.9
7,Cc1cc(-c2cnc(NCc3cccnc3)nc2C(C)C)on1,10.2
8,COc1cc(S(=O)(=O)N2CCCc3ccccc32)cc(C(=O)O)c1OC,-8.55
9,CC(C)N(C)CCCNC(=O)c1cnc(-c2ccccc2)nc1,-37.7
10,c1cncc(COCc2nnc3n2CCN(Cc2ccsc2)C3)c1,-54.6
11,OC1CCN(Cc2c(C3CCCNC3)[nH]c3ncccc23)CC1 (stereo not given),-0.778
12,Cc1ccc(C)c(C(NC(=O)C(C)(C)C)c2cccnc2)c1 (stereo not given),1.8
13,O=C(NCc1cc[nH]n1)NCC(O)c1ccc(F)cc1F (stereo not given),-25
14,COc1ccc(C2CCCN2S(=O)(=O)N(C)CC(C)C)cc1 (stereo not given),-7.35
15,Cc1nn(C)c(N(C)C)c1CNCc1ccccc1Cn1cncn1,10.9
16,Cc1ccsc1[C@@H]1CCN(C(=O)c2cc3ccccc3[nH]2)C[C@H]1O,-11.7
17,CC(C)OCCN1CCN(C(=O)c2cccc(CC#N)c2)CC1,-12.3
18,c1ccc(CN2CCc3ncnc(-c4ccsc4)c3CC2)nc1,-6.45
19,CCN(CC)C(CNC(=O)c1ccc(S(C)(=O)=O)cc1)c1ccco1 (stereo not given),-4.44
20,COc1ccc(-c2cnc(CN3CCn4c(C)nnc4C3)o2)cc1,-27.2
